Experimental data: PubChem BioAssay (Tox21)
Results filed as inconclusive are left out. Unmarked numbers belong to inactive results. Calls come from the whole dose curve; as a rule, active = well fitted cell-killing curve with a large enough effect in the repeat runs; inconclusive = weak or mixed curves, or effect the other way; inactive = flat fitted curve, though single readings scatter.

test: qHTS assay to identify small molecule agonists of the constitutive androstane receptor (CAR) signaling pathway - cell viability counter screen (AID 1224836); details: HepG2-CYP2B6-hCAR viability, CellTiter-Fluor, 23 h, PK11195 added to every well; series mostly up to 92.4 µM; viability change, negative = cytotoxic: at the top concentration; note: nearly all actives have a fitted effect of over 45% in size
Text: U.S. Tox21 Program National Center for Advancing Translational Sciences [NCATS] NIH Chemical Genomics Center [NCGC] U.S. Environmental Protection Agency [EPA] National Institutes of Environmental Health Sciences [NIEHS] National Toxicology Program [NTP] U.S. Food and Drug Administration [FDA] Tox21 Assay Overview: The constitutive androstane receptor (CAR) is a nuclear receptor which regulates multiple drug metabolizing enzymes (DMEs) and transporters. Activating CAR will generally increase the transcription and subsequent translation of CYP2B6 and CYP3A4. These two DMEs represent about 50% of the drug metabolizing potential in the body. […] Recently, there have also been studies performed indicating CARs role in energy metabolism and cancer therapy. Therefore, inducing CARs activity could have a potential effect on diabetes and cancer. Identifying environmental toxins and compounds which modulate CAR, through the use of the Tox21 10K compound collection, will be an important step in determining the toxicity and potential therapeutic effects these factors will have on the human body. To differentiate true CAR agonists from cytotoxic substances, the assay is multiplexed with a cell viability assay.
Tox21 Assay Protocol Summary: A double-stable (hCAR and CYP2B6-2.2kb) transfected cell line, derived from human hepatoma (HepG2) cells, was utilized for the duration of the quantitative high-throughput screens. The HepG2-CYP2B6-hCAR cells were dispensed at 2500 cells/4 uL/well in 1536-well white solid bottom plates using a Multidrop Combi. After the assay plates were incubated at 37 C/5% CO2 for 4 hrs, 23 nL of compounds at 15 concentrations (from 5-48 columns) or positive control (from 1 to 4 columns) were transferred to the assay plates using a Pintool station. One uL of PK11195 (final concentration = 0.75 uM) was added, using a Flying Reagent Dispenser, inside each well. After a 23 hr incubation period at 37 C/5% CO2, 1 uL of CellTiter-Fluor reagent was added into each well of the assay plates using a Flying Reagent Dispenser. The fluorescence intensity in the plates was then measured using a ViewLux plate reader.
% is set by controls: 0 for no effect and ±100 for the full control effect.

SMILES | viability change, negative = cytotoxic
Cc1ccc([N+](=O)[O-])cc1Cl | 2.02%
CN(C)Cc1ccccc1 | 2.41%
Cn1cnc2c(F)c(Nc3ccc(Br)cc3Cl)c(C(=O)NOCCO)cc21 | -8.51% [at 42.5 µM]
Cc1c(-c2ccccc2)oc2c(C(=O)OCCN3CCCCC3)cccc2c1=O | -3.79% [at 42.5 µM]
O=C(O[C@@H](C(=O)O)[C@@H](OC(=O)c1ccccc1)C(=O)O)c1ccccc1 | 1.58%
Cc1cc2nc(N)sc2cc1C | -0.959%
CCN(CCCc1ccccc1)CCCc1ccccc1 | -8.76% [at 42.5 µM]
O=C(CCCl)NCc1ccccc1 | 3.14% [at 42.5 µM]
O=C(Cl)c1cccc([N+](=O)[O-])c1 | 13.2%
Nc1ccc(Oc2ccc(N)c(N)c2)cc1 | -18.3%
O=C1N(c2ccccc2)c2ccccc2C1(Cc1ccncc1)Cc1ccncc1 | 10.9% [at 42.5 µM]
C1CSCCS1 | -2.66%
NC(=O)NS(=O)(=O)c1ccc(Cl)cc1 | 3.14% [at 42.5 µM]
CCCOCCC | -3.79%
CN1CCC[C@@H]1Cc1c[nH]c2ccc(CCS(=O)(=O)c3ccccc3)cc12 | 3.23% [at 42.5 µM]
O=C1CCC(C2CCCCC2)CC1 | -1.67%
CC1(C)C(=O)N(Cl)C(=O)N1Br | 5.2%
O=c1[nH]c(=O)n([C@H]2C[C@H](O)[C@@H](CO)O2)cc1C(F)(F)F | 0.716% [at 42.5 µM]
CC1CN(c2ccccc2)NC1=O (stereo not given) | -5.46%
OCCN(CCO)c1ccccc1 | -3.35%

SMILES | viability change, negative = cytotoxic
CCCCCCCOC(=O)CCC | -13.5%
CCCNC(C)(C)COC(=O)c1ccccc1 | -4.98% [at 42.5 µM]
O=C1CCCCCCCCCCC(=O)OCCO1 | 0.515%
OCCN1CCN(CCO)CC1 | 0.92%
CCCC1CCC(=O)O1 (stereo not given) | -1.8%
CCCCCCCCOC(=O)CCCCCCCCC(=O)OCCCCCCCC | -2.54%
CCOC(=O)NCCC[Si](OCC)(OCC)OCC | 1.92%
CCOC(=O)[C@H](CCc1ccccc1)N[C@@H](C)C(=O)N1Cc2cc(OC)c(OC)cc2C[C@H]1C(=O)O | -0.508% [at 42.5 µM]
N#CSCC(=O)O | 7% [at 42.5 µM]
CN(CCCN1c2ccccc2CCc2ccccc21)CC(=O)c1ccc(Cl)cc1 | -1.97% [at 42.5 µM]
CC(C)CC(=O)OCc1ccccc1 | 2.8%
CC(C)Nc1nc(N)nc(Cl)n1 | 3.65%
c1ccc(CN(CC2=NCCN2)c2ccccc2)cc1 | -5.29% [at 42.5 µM]
Cc1ncc(CO)c(CN)c1O | 3.73% [at 42.5 µM]
CCCS(=O)c1ccc2nc(NC(=O)OC)[nH]c2c1 (stereo not given) | -13.5% [at 42.5 µM]
CCCCCCCCCC/C=C/C#N | 7.48%
CCNCCO | -5.17%
CCOc1ccc(OCC)c(Cl)c1 | -10.3%
CCCNC(C)C(=O)Nc1c(C)csc1C(=O)OC (stereo not given) | 4.78% [at 42.5 µM]
COc1ccc(S(=O)(=O)Nc2nnc(CC(C)C)s2)cc1 | -1.53% [at 42.5 µM]
